Data: the supplement of paper PMC8285479
Counter-ions that a name gives are not always drawn. ± gives the standard deviation of the averaged measurements. Whole data set: some 1,900 compounds, median “normalised cell viability (NPI; 0 = phenylarsine oxide control, 1 = DMSO control)” near 1, cut for the lowest 2% near 0.039. Many of the other results were omitted from the sample, so the lowest values are more common in it than they were.

Tested on: NCI-H1944
Assay: normalised cell viability (NPI; 0 = phenylarsine oxide control, 1 = DMSO control) (fraction of DMSO control); NCI-H1944 is a non-small cell lung cancer line; higher = more viable cells (less compound toxicity)
Conditions: 6 days
[1] = glucocorticoid arm: hydrocortisone 2.75 uM co-treatment, compound 1 µM
[2] = glucocorticoid arm: hydrocortisone 2.75 uM co-treatment, compound 5 µM
[3] = glucocorticoid arm: hydrocortisone 2.75 uM pre-treated 2 days and continued, compound 1 µM
[4] = glucocorticoid arm: hydrocortisone 2.75 uM pre-treated 2 days and continued, compound 5 µM
[5] = glucocorticoid arm: vehicle, compound 1 µM
[6] = glucocorticoid arm: vehicle, compound 5 µM
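Also: CTB read-out in 384-well plates, triplicate wells, NPI normalised per plate against 1 µM phenylarsine oxide (0) and 0.1% DMSO (1) controls.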

Row | SMILES | normalised cell viability [1] | normalised cell viability [2] | normalised cell viability [3] | normalised cell viability [4] | normalised cell viability [5] | normalised cell viability [6]
1 | O=C(/C=C/c1ccc2ccccc2n1)c1ccncc1 | 1.01 ± 0.013 | 1.067 ± 0.0058 | 1.02 ± 0.01 | 1.02 ± 0.015 | 1.01 | 1.01 ± 0.01
2 | NC(Cc1cccc(-c2ccccc2CP(=O)(O)O)c1)C(=O)O (stereo not drawn) [Phenylbenzene-omega-phosphono-alpha-amino acid] | 0.9963 ± 0.0055 | 1.1 ± 0.021 | 1.06 ± 0.087 | 1.04 ± 0.021 | 1.017 ± 0.0058 | 1.03 ± 0.01
3 | Cc1ccc(S(=O)(=O)C=CC#N)cc1 | 0.979 ± 0.013 | 0.976 ± 0.0056 | 0.9813 ± 0.0023 | 0.997 ± 0.023 | 0.988 ± 0.011 | 0.688 ± 0.081
4 | CC(C)(C)c1ccc(S(=O)(=O)/C=C/C#N)cc1 | 0.9913 ± 0.008 | 0.41 ± 0.055 | 0.9847 ± 0.007 | 0.9755 ± 0.0021 | 0.972 ± 0.0092 | 0.00936 ± 0.004
5 | CC(/C=C/c1cccc(Oc2ccc(F)cc2)c1)N(O)C(N)=O (stereo not given) | 1.017 ± 0.0058 | 1.07 ± 0.01 | 1.01 ± 0.011 | 1.06 ± 0.014 | 1.02 ± 0.015 | 1.023 ± 0.0058
6 | O=C(O)[C@@H]1C[C@H](C(=O)O)N1 [cis-Azetidine-2,4-dicarboxylic acid] | 0.992 ± 0.0044 | 0.97 ± 0.015 | 0.997 ± 0.012 | 1 | 0.9863 ± 0.0029 | 0.976 ± 0.011
7 | OC[C@H]1NC[C@H](O)[C@@H](O)[C@@H]1O [1-Deoxynojirimycin hydrochloride] | 1.01 ± 0.011 | 0.984 ± 0.025 | 0.995 ± 0.015 | 0.969 ± 0.0066 | 1.003 ± 0.0058 | 0.991 ± 0.013
8 | CN(C)CCC(c1ccc(Cl)cc1)c1ccccn1 (racemic) [(±)-Chlorpheniramine maleate] | 0.9833 ± 0.0025 | 0.985 ± 0.018 | 0.9843 ± 0.0078 | 0.991 ± 0.028 | 0.9727 ± 0.0021 | 0.987 ± 0.0069
9 | OC[C@H]1NC[C@@H](O)[C@@H]1O [1,4-Dideoxy-1,4-imino-D-arabinitol] | 0.9993 ± 0.0011 | 0.9807 ± 0.0015 | 0.997 ± 0.014 | 0.976 ± 0.027 | 1.002 ± 0.007 | 0.992 ± 0.012
10 | COc1ccc(-c2ccc3ncc4c(c3c2)n(-c2ccc(N3CCNCC3)c(C(F)(F)F)c2)c(=O)n4C)cn1 | 0.00163 ± 0.00092 | 0.000434 ± 0.00018 | 0.25 ± 0.021 | 0.0016 ± 0.00014 | 0.000974 ± 0.00058 | 0.000275 ± 0.00038
11 | Cn1c(=O)n(-c2ccc(C(C)(C)C#N)cc2)c2c3cc(-c4cnc5ccccc5c4)ccc3ncc21 | 0.421 ± 0.017 | 0.496 ± 0.04 | 0.629 ± 0.0076 | 0.633 ± 0.071 | 0.255 ± 0.013 | 0.408 ± 0.047
12 | c1ccc(C2CN3CCSC3=N2)cc1 (single isomer, unassigned; (-)) [(-)-Tetramisole hydrochloride] | 1.017 ± 0.0058 | 1.01 ± 0.015 | 1.02 ± 0.015 | 1.02 ± 0.015 | 1.02 | 1.02 ± 0.015
13 | O=Nc1c(-c2c(O)[nH]c3cc(Br)ccc23)[nH]c2ccccc12 | 1.15 ± 0.01 | 1.24 ± 0.032 | 1.127 ± 0.011 | 1.16 ± 0.031 | 1.04 ± 0.01 | 1.07 ± 0.01
14 | CCN1CCN(Cc2ccc(Nc3ncc(F)c(-c4cc(F)c5nc(C)n(C(C)C)c5c4)n3)nc2)CC1 | 0.493 ± 0.041 | 0.312 ± 0.06 | 0.528 ± 0.03 | 0.599 ± 0.14 | 0.252 ± 0.028 | 0.000109 ± 0.00093
15 | N=C(NC(=O)c1nc(Cl)c(N)nc1N)Nc1ccccc1 [Phenamil methanesulfonate] | 1.01 ± 0.011 | 1.04 ± 0.025 | 0.894 ± 0.22 | 1.06 ± 0.025 | 1.007 ± 0.0058 | 0.9977 ± 0.004
16 | CCCCOc1c(C(=O)c2c(F)cc(C)cc2F)c[nH]c2nncc1-2 | 0.91 ± 0.018 | 0.988 ± 0.017 | 0.9857 ± 0.0032 | 1.02 ± 0.022 | 0.561 ± 0.04 | 0.861 ± 0.018
17 | CN(C)CCCn1cc(C2=C(c3c[nH]c4ccccc34)C(=O)NC2=O)c2ccccc21 | 0.992 ± 0.017 | 1.06 ± 0.011 | 1.01 ± 0.02 | 1.01 ± 0.059 | 1.03 ± 0.011 | 1.05
18 | Cn1cc(C2=C(c3cn(CCCSC(=N)N)c4ccccc34)C(=O)NC2=O)c2ccccc21 [Ro 31-8220 Mesylate] | 0.998 ± 0.013 | 0.125 ± 0.013 | 0.973 ± 0.036 | 0.297 ± 0.087 | 1.013 ± 0.0058 | 0.0242 ± 0.0022
19 | O=Nc1ccc2oc(=O)ccc2c1 [6-Nitroso-1,2-benzopyrone] | 1.02 ± 0.01 | 1.02 ± 0.015 | 1.027 ± 0.0058 | 0.857 ± 0.29 | 1.013 ± 0.0058 | 1.02 ± 0.01
20 | CN(C)CCC(c1ccc(Br)cc1)c1ccccn1 (single isomer, unassigned; (+)) [(+)-Brompheniramine maleate] | 1.01 ± 0.017 | 1.023 ± 0.0058 | 1.05 ± 0.04 | 1.03 ± 0.021 | 1.006 ± 0.0069 | 1.02 ± 0.011
21 | Nc1ncnc2c1ncn2[C@@H]1O[C@H](COP(=O)(O)CP(=O)(O)OP(=O)([O-])O)[C@@H](O)[C@H]1O.[Li+] [alpha,beta-Methylene adenosine 5'-triphosphate lithium salt] | 1.02 ± 0.011 | 1 ± 0.036 | 1.01 ± 0.014 | 0.992 ± 0.013 | 1.005 ± 0.0081 | 1.02 ± 0.021
22 | Cc1nc(N=Nc2cc(S(=O)(=O)O)c3cc([N+](=O)[O-])cc(S(=O)(=O)O)c3c2)c(COP(=O)(O)O)c(C=O)c1O [PPNDS tetrasodium] | 1.001 ± 0.0085 | 1.01 ± 0.037 | 1.013 ± 0.0058 | 0.857 ± 0.27 | 0.9973 ± 0.0021 | 0.999 ± 0.0098
23 | CC(NC(=O)C(O)c1cc(F)cc(F)c1)C(=O)NC1C(=O)N(C)c2ccccc2-c2ccccc21 (stereo not given) | 0.973 ± 0.013 | 0.995 ± 0.017 | 0.977 ± 0.015 | 1.007 ± 0.0058 | 0.9893 ± 0.0038 | 0.9993 ± 0.0011
24 | CO[C@H](C(=O)[C@@H](O)[C@@H](C)O)[C@@H]1Cc2cc3cc(O[C@H]4C[C@@H](O[C@H]5C[C@@H](O)[C@H](O)[C@@H](C)O5)[C@H](O)[C@@H](C)O4)c(C)c(O)c3c(O)c2C(=O)[C@H]1O[C@H]1C[C@@H](O[C@H]2C[C@@H](O[C@H]3C[C@](C)(O)[C@H](O)[C@@H](C)O3)[C@@H](O)[C@@H](C)O2)[C@H](O)[C@@H](C)O1 [Plicamycin] | 0.0675 ± 0.0023 | 0.0276 ± 0.0011 | 0.102 ± 0.0097 | 0.0631 ± 0.0043 | 0.0202 ± 0.0011 | 0.011 ± 0.0021
25 | CC1(C2CCCC2)Cc2cc(OCC(=O)O)c(Cl)c(Cl)c2C1=O (stereo not given) | 0.983 ± 0.014 | 0.982 ± 0.037 | 0.9883 ± 0.0072 | 0.986 ± 0.084 | 0.998 ± 0.011 | 0.9853 ± 0.0067
